Sampled rows, rich in hits. Any-hit rate of the full collection: about 11%.
VDR inhibitor: vitamin D3 receptor (human) inhibition | P11473 | VDR-SRC2-3 peptide fluorescence polarization, 2 h | Potency, µM, for the others: max response, negative = inhibition, actives largely listed as inhibitors | 400,000 tested, 0.93% active | AID 504847; further: on the % scale 0 is the no-effect control and ±100 the full control effect
Target sequence (P11473 whole entry, looked up): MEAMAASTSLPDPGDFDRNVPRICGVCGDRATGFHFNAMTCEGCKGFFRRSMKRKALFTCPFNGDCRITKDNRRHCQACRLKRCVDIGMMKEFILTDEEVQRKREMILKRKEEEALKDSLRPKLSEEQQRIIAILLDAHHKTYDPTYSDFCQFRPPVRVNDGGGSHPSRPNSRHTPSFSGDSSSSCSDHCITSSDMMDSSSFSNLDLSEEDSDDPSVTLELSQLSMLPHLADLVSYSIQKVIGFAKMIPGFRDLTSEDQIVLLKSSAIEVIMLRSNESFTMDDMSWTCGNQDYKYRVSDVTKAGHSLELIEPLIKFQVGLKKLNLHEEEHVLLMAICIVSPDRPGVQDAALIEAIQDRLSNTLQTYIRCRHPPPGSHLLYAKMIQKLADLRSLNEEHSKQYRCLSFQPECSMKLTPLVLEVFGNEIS
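FP read-out; VDR + SRC2-3 coactivator peptide; 23 nl compound by pintool; 2 h RT incubation; reagents held at 4 deg C, protected from light.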
JMJD2A Tudor: blocks the human JMJD2A Tudor domain; AID 504339; Potency, µM (titrated, usually from 114 µM), without a hit: at the top dose activity change, negative = inhibition, usual class: inhibitors; AlphaScreen JMJD2A-Tudor / H3K4me3 peptide binding; 390,000 tested, 4.4% active; O75164; further: on the % scale 0 is the no-effect control and ±100 the full control effect; nearly all actives have a fitted effect of over 50% in size
HP1b binding inh: inhibitors of HP1-beta chromodomain binding to methylated histone tails; P83916; AlphaScreen HP1-beta / biotin-H3K9me3 peptide binding; AID 540317; Potency, µM (titrated, usually from 114 µM), inactives show top-dose activity change, negative = inhibition, most hits filed as inhibitors; 390,000 tested, 0.56% active; further: nearly all actives have a fitted effect of over 70% in size
Target sequence (P83916 whole entry, looked up): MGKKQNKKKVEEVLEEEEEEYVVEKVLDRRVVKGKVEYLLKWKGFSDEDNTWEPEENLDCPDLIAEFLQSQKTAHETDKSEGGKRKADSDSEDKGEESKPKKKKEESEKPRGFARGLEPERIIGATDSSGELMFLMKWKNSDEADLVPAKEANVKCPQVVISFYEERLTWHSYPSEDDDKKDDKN
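AlphaScreen: HP1-beta (50 nM) preformed 30 min with biotin-H3(1-18)K9me3 peptide (50 nM) in PBS pH 7.4, 0.01% Tween-20. Compound added for 30 min at RT, then streptavidin donor/nickel chelate acceptor beads (10 ug/mL) for 30 min.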
PLK1 PBD block: inhibitors of human PLK1 polo-box domain binding | P53350 | Plk1 PBD binding of FITC phosphopeptide, fluorescence polarization | Potency, µM, without a hit: max response, negative = inhibition, usual class: inhibitors | 360,000 tested, 2.8% active; further: series mostly up to about 57 µM; on the % scale 0 is the no-effect control and ±100 the full control effect; nearly all actives have a fitted effect of over 65% in size
BAZ2B block: blocks human BAZ2B; AlphaScreen BAZ2B-H3K14Ac peptide displacement; Potency, µM (titrated, usually from 114 µM), for inactives: at the top dose activity change, negative = inhibition, hits mostly inhibitors; 360,000 tested, 4.4% active; further: on the % scale 0 is the no-effect control and ±100 the full control effect; nearly all actives have a fitted effect of over 60% in size
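BAZ2B 50 nM plus b-H3(5-23)K14Ac 50 nM, PBS pH 7.4/0.01% Tween-20, 30 min RT; compound added (max 110 uM), 30 min RT; streptavidin donor/Ni-chelate acceptor beads 10 ug/mL final, 20 min dark; AlphaScreen read.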
G9a block: inhibitors of human histone lysine methyltransferase G9a. Q96KQ7. G9a H3K9 monomethylation, AlphaScreen, 2 h. Potency, µM (series often up to 102 µM), inactives show at the highest dose activity, negative = inhibition, usual class: inhibitors. 350,000 tested, 8.8% active. AID 504332; further: on the % scale 0 is the no-effect control and ±100 the full control effect; nearly all actives have a fitted effect of over 75% in size
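G9a (20 nM) was preincubated 15 min with compound, then reacted 2 h at room temperature with 500 nM biotin-H3K9 peptide and 20 µM SAM. Monomethyl-H3K9 detected by AlphaScreen using anti-H3K9me1 antibody.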
Active calls of the source: *; ! = a repeat was not active; [ ] = another dose, or the depositor's remark. The call rests on the fitted dose curve; in most records, active means well fitted curve in the direction sought with a large enough effect; inconclusive means small, poorly fitted or top-dose-only effect, or another doubt; inactive means no such curve, though single readings can be large; an effect the other way counts as inactive or inconclusive. Potency means the concentration at half of the fitted maximal effect.

Screening Cc1cc(/C=N/n2cnnc2)c(C)n1-c1ccc(OCc2ccc(Cl)cc2)cc1 returned VDR inhibitor 1%, JMJD2A Tudor 45µM*, HP1b binding inh inconclusive, PLK1 PBD block 2%, BAZ2B block 79µM* and G9a block 40µM*.
For Nc1nonc1-n1nnc(C(=O)N/N=C/c2cccc(O)c2)c1CN1CCCC1 the results were VDR inhibitor 15%, JMJD2A Tudor -7%, HP1b binding inh 31%, PLK1 PBD block -9%, BAZ2B block -19% and G9a block 45µM*.
COc1ccc(CCCc2nnc(SCC(=O)Nc3ccc(C)cc3)o2)cc1C was read as VDR inhibitor 6%, JMJD2A Tudor -13%, HP1b binding inh 3%, BAZ2B block 7% and G9a block inconclusive.
`CCOC(=O)COc1c(-c2ccc(OC)cc2)oc2ccccc2c1=O` gave VDR inhibitor -1%, JMJD2A Tudor 29%, HP1b binding inh 125%, PLK1 PBD block -1%, BAZ2B block 42% and G9a block 5%[59 µM].
Cc1cc(C)c(OCC(O)CN2CCN(c3ccccn3)CC2)c(C)c1 (stereo not drawn) was read as VDR inhibitor 0%, JMJD2A Tudor 1%, HP1b binding inh 29%, PLK1 PBD block 0%, BAZ2B block 56µM* and G9a block inconclusive.
`COc1ccc(C)cc1NC(=O)Cc1ccc(NC(=O)N2CCCCc3ccccc32)cc1` gave VDR inhibitor -5%, JMJD2A Tudor -24%, HP1b binding inh -6%, BAZ2B block -27% and G9a block -1%[59 µM].
Cc1cc(OCC(=O)NCC2(N3CCN(C)CC3)CCCCC2)cc(C)c1Cl was read as VDR inhibitor 0%, JMJD2A Tudor 0%, HP1b binding inh 42%, BAZ2B block -5% and G9a block 1%[59 µM].
For CCOc1cc(C(=O)N2CCCN(C)CC2)cc(OCC)c1OCC the results were VDR inhibitor 2%, JMJD2A Tudor -4%, HP1b binding inh 13%, PLK1 PBD block -7% and BAZ2B block 6%.
CC(C)[C@@H]1N[C@]2(C(=O)Nc3ccccc32)[C@@H]2C(=O)N(c3cccc(C(F)(F)F)c3)C(=O)[C@@H]21 was read as VDR inhibitor 0%, JMJD2A Tudor -7%, HP1b binding inh 34%, PLK1 PBD block -2%, BAZ2B block 11% and G9a block 50µM*.
CN(C)/C=N/c1nc2c(ncn2C2CC(O)C(CO)O2)c(=O)[nH]1 (stereo not drawn) was read as VDR inhibitor 9%, JMJD2A Tudor -11% and HP1b binding inh 39%.
COC(=O)c1cc2c(C(F)(F)F)nn(C)c2s1 was read as VDR inhibitor -2%, JMJD2A Tudor 2%, HP1b binding inh 16%, PLK1 PBD block -6%, BAZ2B block 1% and G9a block -3%.
Screening CC/C(=N\Nc1ccccc1[N+](=O)[O-])c1ccc(O)cc1 returned VDR inhibitor 1%, JMJD2A Tudor 14µM*, HP1b binding inh 13µM*, PLK1 PBD block -6% and BAZ2B block 6.3µM*.
For CC1(C)CC(NC(=O)c2ccccc2NS(=O)(=O)c2ccc(Br)cc2)CC(C)(C)N1 the results were VDR inhibitor -1%, JMJD2A Tudor -16%, HP1b binding inh 23% and PLK1 PBD block -4%.
For COC(=O)c1ccc(CN2CCCC(CO)(Cc3ccccc3F)C2)cc1 (stereo not drawn) the results were VDR inhibitor 7%, JMJD2A Tudor -16%, HP1b binding inh 24%, PLK1 PBD block 1%, BAZ2B block 2% and G9a block 20%.
For CN(C)C(=S)NC(=O)C(c1ccccc1)c1ccccc1 the results were VDR inhibitor -8%, JMJD2A Tudor -1%, HP1b binding inh 34%, PLK1 PBD block 3%, BAZ2B block -23% and G9a block 79µM*.
Screening CN1N=C(C(=O)N2CCCC(N3CCN(c4ccc(F)cc4)CC3)C2)CCC1=O (stereo not drawn) returned VDR inhibitor 6%, JMJD2A Tudor -3%, HP1b binding inh 5%, PLK1 PBD block 4%, BAZ2B block 1% and G9a block 9%.
Screening CC(=O)[C@H]1[C@@H]2C(=O)N(c3cccc(Cl)c3)C(=O)[C@@H]2[C@H]2c3ccccc3C=CN21 returned VDR inhibitor 7%, JMJD2A Tudor inconclusive, HP1b binding inh 2%, PLK1 PBD block inconclusive, BAZ2B block inconclusive and G9a block 1.4µM*.
For CSCC[C@H](NC(=O)[C@H](Cc1ccccc1)NC(=O)[C@H](Cc1cnc[nH]1)NC(=O)CNC(=O)[C@@H](NC(=O)[C@H](C)NC(=O)[C@H](Cc1c[nH]c2ccccc12)NC(=O)[C@H](CCC(N)=O)NC(=O)[C@@H]1CCCN1C(=O)[C@@H](NC(=O)[C@@H]1CCC(=O)N1)C(C)C)C(C)C)C(N)=O the results were VDR inhibitor 8%.
For COCc1nnc(NC(=O)c2ccc(S(=O)(=O)N3CCCC3)cc2)o1 the results were VDR inhibitor -10%, JMJD2A Tudor 13µM*, HP1b binding inh 29%, PLK1 PBD block 1%, BAZ2B block 20µM* and G9a block 3%.
For O=C(CNS(=O)(=O)c1ccc(C(=O)N2CCCCC2)cc1)N1CCCCC1 the results were VDR inhibitor -10%, JMJD2A Tudor 56µM*, HP1b binding inh -7%, PLK1 PBD block 30µM*, BAZ2B block -18% and G9a block -42%[12.7 µM].
For O=C(NCCc1ccc(Cl)cc1)c1nc(-c2cccc(F)c2)n2c1CCCCC2 the results were VDR inhibitor 2%, JMJD2A Tudor 22µM*, HP1b binding inh -23%, BAZ2B block 11µM* and G9a block 25µM*.
`CCN(CC)c1ccc(N)cc1` gave VDR inhibitor -6%, JMJD2A Tudor 18µM*, HP1b binding inh 13µM*, PLK1 PBD block 4%, BAZ2B block 32µM* and G9a block -4%[0.501 µM].
Screening COc1ccc(F)cc1S(=O)(=O)NCCc1csc2nc(-c3cccc(C)c3)nn12 returned VDR inhibitor 10%, JMJD2A Tudor -13%, HP1b binding inh 40%, BAZ2B block -6% and G9a block 3%[59 µM].
`C=CCn1c(O)c(N=NC(=S)Nc2ccc(OC)cc2)c2ccccc21` gave VDR inhibitor -13%, JMJD2A Tudor inconclusive, HP1b binding inh inconclusive, PLK1 PBD block 0%, BAZ2B block inconclusive and G9a block 28µM*.
Screening Cn1c(SCC(=O)NC2CCCCC2)nnc1C(F)(F)F returned PLK1 PBD block -3%.
For Cc1ccc2[nH]c(C)c(CC(=O)NCc3ccccc3)c2c1 the results were VDR inhibitor -7%, JMJD2A Tudor inconclusive, HP1b binding inh 7%, PLK1 PBD block -17%, BAZ2B block -34% and G9a block 7%.
Screening Cc1ccc(CN(C(=O)N2CCN(C)CC2)S(=O)(=O)c2ccc(C)cc2)cc1 returned VDR inhibitor 1%, JMJD2A Tudor -10%, HP1b binding inh 7%, PLK1 PBD block -1%, BAZ2B block -3% and G9a block 10%.

High-throughput results: PubChem BioAssay, National Center for Advancing Translational Sciences (NCATS)
